# From PubChem BioAssay AID778 (Sanford-Burnham Center for Chemical Genomics, 2007)
# Hit rate of the full screen: of about 96,000 compounds, about 20,000 (21%) were called active. These entries were drawn from the full list. Unmarked numbers belong to inactive results.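 How the source made its calls: active means CYP2C19 inhibition above a set limit at 5 µM in the primary screen (cut at about 50% in these data); inactive means the rest.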
# Molecular target: Cytochrome P450 2C19 (Homo sapiens) (UniProt P33261)
# Experiment: blockers of cytochrome P450 2C19 activity – biochemical, luminescence, ADME assay, primary screen (AID 778);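 further: plate controls were negative control wells for no effect and 2.5 mM tranylcypromine positive control for full effect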
# Conditions: CYP2C19 Supersomes, luciferin-H EGE luminescence, 30 min; at 5 µM; hits give high values
# Sequence of Cytochrome P450 2C19 (Homo sapiens) (P33261 whole entry, looked up): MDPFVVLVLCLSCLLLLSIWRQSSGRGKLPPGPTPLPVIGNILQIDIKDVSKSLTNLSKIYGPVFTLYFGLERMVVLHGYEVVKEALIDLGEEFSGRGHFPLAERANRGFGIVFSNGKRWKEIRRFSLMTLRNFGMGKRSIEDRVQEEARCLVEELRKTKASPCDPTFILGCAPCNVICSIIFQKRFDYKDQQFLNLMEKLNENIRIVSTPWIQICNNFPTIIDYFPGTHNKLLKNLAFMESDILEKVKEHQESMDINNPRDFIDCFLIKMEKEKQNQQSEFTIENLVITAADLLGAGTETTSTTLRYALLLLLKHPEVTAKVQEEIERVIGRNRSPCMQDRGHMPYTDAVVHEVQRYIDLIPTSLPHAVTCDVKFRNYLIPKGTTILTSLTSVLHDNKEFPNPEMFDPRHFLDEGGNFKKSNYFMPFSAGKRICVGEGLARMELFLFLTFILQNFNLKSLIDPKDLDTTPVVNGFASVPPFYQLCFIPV
row,Compound,inhibition
1,CN(Cc1ccccc1)Cc1ccccc1F,44.7%
2,O=C1CN(C(=O)COC(=O)C2CC(=O)N(Cc3ccco3)C2)c2ccccc2N1 (configuration not stated),-8.7%
3,CC(C)(C)c1csc(NC2=NS(=O)(=O)c3ccccc32)n1,0.4%
4,COc1ccc(-n2nc(C(=O)NCC(=O)Nc3cccc(C)n3)c3ccccc3c2=O)cc1,-1.3%
5,O=S1(=O)C=C(SCCN2CCCC2)c2ccccc21,28.3%
6,Cc1ccnc(N2CCN(C(=O)CSc3nc4ccccc4nc3N3CCCCC3)CC2)c1,79.1% (active)
7,COc1ccc(C2C(C(=O)N3CCN(c4ccc(OC)cc4)CC3)c3ccccc3C(=O)N2C)cc1 (configuration not stated),2.6%
8,CCCS(=O)(=O)N1CCC(C(=O)NCCc2ccc(OC)c(OC)c2)CC1,-15.2%
9,Cn1nnnc1SCC(=O)Nc1ccccc1C(=O)NC1CC1,-4.1%
10,O=C1COc2ccc(NC(=O)N3CCN(c4ccc(F)cc4)CC3)cc2N1,8%
11,Cn1c(=O)c(C(=O)Nc2ncccn2)c(O)c2ccccc21,7.9%
12,O=C(c1cccs1)N1CCN(Cc2ccc3c(c2)OCO3)CC1,56.9% (active)
13,CC(=O)Nc1ccc(NC(=O)c2sc3nc4c(c(-c5ccc(C)cc5)c3c2N)CCC4)cc1,-6.7%
14,COC(=O)C1=C(C)OC(N)=C(C#N)C1c1cc(OC)ccc1OC (configuration not stated),53.3% (active)
15,O=C(NCCc1ccccn1)c1ccc(COc2ccccc2)o1,5.8%
16,O=C(NCc1ccco1)C1(c2ccc(Cl)cc2)CCCC1,39.8%
17,CCOc1ccccc1NC(=O)Nc1cc(OC)ccc1OC,1.1%
18,CC1(c2ccccc2Cl)NC(=O)N(CC(=O)NC(=O)NCc2ccco2)C1=O (configuration not stated),22.5%
19,COc1ccc(-n2nc3c(c2NC(=O)Cc2cccc(C)c2)CS(=O)C3)cc1 (configuration not stated),76.9% (active)
20,NS(=O)(=O)c1ccc(CCNC(=O)Nc2ccc(Cl)cc2)cc1,24.5%
21,N=c1n(Cc2ccc(Cl)cc2)c2ccccc2n1CC(O)c1ccco1 (configuration not stated),83.1% (active)

row,Compound,inhibition
1,C/C=C/C(=O)OCC(=O)Nc1ccc(F)cc1Cl,16.4%
2,CCCc1nc2ccccc2c(C(=O)OCc2nnc(-c3cc(OC)c(OC)c(OC)c3)o2)c1CC,69.1% (active)
3,Cn1c(=O)[nH]c(=O)c2c1nc(Br)n2CCCCSc1nc2ccccc2o1,38.5%
4,COc1ccc(C2=NOC3(CC(=O)N(c4ccc(Cl)cc4)C3=O)C2)c(OC)c1 (configuration not stated),-4.2%
5,O=C(CCSCCc1ccccn1)Nc1nccs1,82.6% (active)
6,O=C(Cn1c(=S)nc2ccccn21)N1CCc2ccccc2C1,23.6%
7,COc1ccc(C(=O)NCCc2ccc(S(N)(=O)=O)cc2)cc1OC,-5.6%
8,COc1ccc(C2C3=C(OC(C)=O)c4ccccc4C3=Nc3c2c(=O)n(C)c(=O)n3C)cc1 (configuration not stated),-6.9%
9,COc1ccc(CCNC(=O)c2ccco2)cc1,55.3% (active)
10,FC(F)(F)c1nnc2ccc(N3CCN(c4ccccc4)CC3)nn12,27.9%
11,CCCOc1ccccc1C(=O)NCCCC(=O)O,9.9%
12,COc1ccc(CCN(C)C(=O)C2CCCN(Cc3ccc(OC)c(OC)c3)C2)cc1OC (configuration not stated),13.3%
13,CCCCOC(=O)Nc1sc2nc(C)cc(C)c2c1-n1cccc1,9.4%
14,COc1ccc(CCNS(=O)(=O)c2ccc(Cl)s2)cc1OC,67.5% (active)
15,Cc1ccc(C2=CSC3=NS(=O)(=O)CCN23)cc1C,2.5%
16,Cc1nc(SCC(=O)Nc2cc(C)on2)c2c(C)c(C)sc2n1,9.2%
17,COc1ccc(N/N=C2/CCCCC2=O)cc1,3.1%
18,CC(Sc1nncn1C)C(=O)Nc1ccccc1-c1ccccc1 (configuration not stated),9.5%
19,O=C(Nc1ccc2ccccc2c1)Nc1ccc2snnc2c1,5.2%
20,Cc1ccc(C(=O)Nc2nnc(-c3ccncc3)s2)o1,27%
21,CC(=NCc1ccc2c(c1)OCO2)C1=C(O)c2ccccc2C1=O,4.5%

row,Compound,inhibition
1,Cc1ccccc1C(=O)NCCN=C1NS(=O)(=O)c2ccccc21,11.7%
2,CCOC(=O)C1CCN(C(=O)c2oc3ccc(S(=O)(=O)N4CCCCCC4)cc3c2C)CC1,40.4%
3,CCC(C)c1ccc(O)c(/C=N/O)c1 (configuration not stated),-21.8%
4,CCOC(=O)N1CCN(C(=O)COc2ccc(Br)cc2)CC1,59.1% (active)
5,CC1(C)CC(CC(=O)O)C(=O)O1 (configuration not stated),-11.1%
6,Cc1ccc(C2CC2C(=O)NN)cc1 (configuration not stated),47.6%
7,CCCOc1ccc(N2C(=O)CC(N(CCc3ccc(S(N)(=O)=O)cc3)C(C)=O)C2=O)cc1 (configuration not stated),-16.6%
8,Cc1c(CCO)c(=O)n(-c2ccccc2)n1S(=O)(=O)c1ccc(F)cc1,78.5% (active)
9,Cc1noc(NS(=O)(=O)c2ccc(NC(=O)C34CCC(CC3)C4)cc2)c1C,-12.3%
10,CCCn1c(C)cc(C(=O)COC(=O)c2c(C)nn(-c3ccccc3)c2C)c1C,88.6% (active)
11,COc1ccc(-c2nc(CS(=O)CC(=O)N3CCc4ccccc4C3)c(C)o2)cc1 (configuration not stated),17.7%
12,O=C1CC2(CCCCC2)Oc2ccc(OCC(=O)N3CCOCC3)cc21,-3.8%
13,COCc1cc(=O)[nH]c2cc(NC(=O)C(F)(F)F)c(C)cc12,0.8%
14,O=C(Nc1nc2ccc(S(=O)(=O)N3CCCC3)cc2s1)C1CCCO1 (configuration not stated),-2.2%
15,CCCc1nnc(NC(=O)CN2C(=O)c3ccccc3S2(=O)=O)s1,-6.6%
16,Cc1cccc(C)c1NC1=NC(=S)N(c2ccc(N(C)C)cc2)C1(C)C,-1%
17,COc1ccc(OC)c(C(c2nnnn2C(C)(C)C)N2CCc3ccccc3C2)c1 (configuration not stated),94.8% (active)
18,CCOc1ccccc1NC(=O)C1CCN(S(=O)(=O)c2c(C)nn(C)c2C)CC1,44.7%
19,O=C(CCS(=O)(=O)c1cccc2nsnc12)N1CCN(c2ccccc2F)CC1,45.5%
20,CS(=O)(=O)c1ccc2nc(NC(=O)C3C4C=CC(C4)C3C(=O)O)sc2c1 (configuration not stated),0.7%
